Rows were chosen to be rich in hits. Some 2.9% of all compounds tested hit in one or more screens of this group.
Beta2AR agonist = beta2AR agonists driving receptor internalization, primary screen, cell-based, FAP fluorogen, flow cytometry; Beta-2 adrenergic receptor (Homo sapiens), P07550; response, % (test concentration not listed); Am2.2-beta2AR cells; hit rate 0.43% among 340,000;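 active = response above a set limit, near 3 SD of response in nonfluorescent compounds, cut at about 42% in these data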
NadD block = inhibitors of S. aureus NadD, primary screen, biochemical, colorimetric, uHTS | AID 602399, 2012 | purified NadD enzyme, colorimetric absorbance read-out | hit rate 0.78% among 360,000 | Nicotinate-nucleotide adenylyltransferase NadD (Staphylococcus aureus N315) | inhibition, % at 20 µM; in the data active = inhibition above about 26%
Granule exo inh = LAMP-1 surface exposure blockers, TALL-104 cells – cell-based, flow cytometry, MLPCN library, primary screen | TALL-104 LAMP-1 surface exposure; cells stimulated with thapsigargin and PMA | inhibition, % at 10 µM | hit rate 0.66% among 360,000;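 active = inhibition above about 55%, limit read from the data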
GRK2 inh = compounds blocking aptamer binding on GRK2 – biochemical, human GRK2, bead flow cytometry, HTS, primary screen | Beta-adrenergic receptor kinase 1 (Homo sapiens), P25098 | FAM-aptamer displacement from GRK2 | inhibition of aptamer binding, % at 10 µM | hit rate 0.59% among 330,000;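 active = inhibition of aptamer binding above 40%, roughly 3 SD of noise, on plates passing a quality check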;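 also: median bead fluorescence of bound FAM aptamer so fluorescent compounds give negative values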
PP1 counter = PP1-alpha phosphatase inhibitors, primary screen, counter-screen for PP5 inhibitor project, biochemical, fluorescence, OMFP substrate, single point; Serine/threonine-protein phosphatase PP1-alpha catalytic subunit (Homo sapiens), P62136; purified PP1alpha; inhibition, % at 6.7 µM; hit rate 0.9% among 320,000;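 active = inhibition above the mean inhibition of all tested compounds plus 3 SD, computed separately for each screening campaign, cut at about 15% in these data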
GRK2 inh confirm = GRK2 aptamer-displacing inhibitors, retest, confirmation, biochemical, cherry pick 1, bead flow cytometry; shares compounds with GRK2 inh; bead-bound GRK2, FAM-aptamer displacement; aptamer displacement, % at 10 µM; hit rate 4% among 2,000; AID 504451, 2011;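 active = aptamer displacement above 40%, near three times the noise of non-fluorescent compounds, on plates passing quality checks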;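 also: negative values mostly reflect intrinsic compound fluorescence rather than true enhancement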
Aptamer quench = fluorescent aptamer quenching in GRK2 counter-screen dose response; shares compounds with GRK2 inh; Fluorescent RNA aptamer beads, flow cytometry; hits give high values; fluorescence change (kMESF span), kMESF (concentration not given with the values); 110 tested, under 10 active; AID 504521;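 active = compounds whose bead fluorescence drops by more than 37 kMESF across the dose range, marking them as dye quenchers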
FAM quench CP1 = aptamer fluorescence quenching in GRK2 counter-screen; shares compounds with GRK2 inh; Carboxyfluorescein RNA aptamer on beads, flow cytometry quenching; hits give low values; fluorescence response (% of DMSO), % at 10 µM; 2,000 tested, under 10 active; AID 504580;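 active = compounds that quench the bead-bound fluorescent RNA probe, cutting fluorescence to under half of the solvent control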;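 also: counterscreen run without GRK2 so only probe quenching by compound is measured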
GRK2 confirm 2 = GRK2 aptamer-displacing inhibitors, hit retest, confirmation, biochemical, cherry pick 2, bead flow cytometry | bead-bound GRK2, FAM-aptamer displacement | inhibition of aptamer binding, % at 10 µM | 360 tested, under 10 active | AID 504782, 2011 | shares compounds with GRK2 inh;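 active = inhibition of aptamer binding above 40%, about triple the noise seen with nonglowing compounds, on plates passing quality control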;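 also: negative values mostly come from compounds that fluoresce themselves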
FAM quench SP = quenches fluorescent RNA aptamer, GRK2 hit artifact; AID 588494; 360 tested, under 10 active; shares compounds with GRK2 inh; carboxyfluorescein RNA aptamer beads, flow cytometry quenching; hits give low values; fluorescence response vs DMSO, % at 10 µM;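 active = response vs DMSO under 50%, meaning signal dropped by over half, treated as fluorescence quencher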;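 also: labelled aptamer on streptavidin beads without GRK2 as a quench counter-screen; 100% = bead fluorescence of DMSO wells and lower means quenching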
Starred values were filed as active, the others as inactive; x = no result shown.

SMILES | Beta2AR agonist | NadD block | Granule exo inh | GRK2 inh | PP1 counter | GRK2 inh confirm | FAM quench CP1 | others
CN(C)c1ccc(-c2csc(C(C)(O)c3ccc(F)c(F)c3)n2)cc1 (centres undefined) | x | -5.9 | 12.8 | x | x | x | x
CN(/N=C/c1cc(Cl)cc(Cl)c1O)c1c(Cl)cccc1[N+](=O)[O-] | 16.0 | 1.4 | 3.9 | 3.0 | 0.1 | x | x
COCCn1c(SCC(=O)Nc2ccc3c(c2)OCCO3)nnc1-c1c[nH]c2ccccc12 | -2.2 | -2.1 | -0.2 | 0.0 | -1.6 | x | x
CCCc1cc(=O)oc2cc(OC(C)C(=O)NC3CC(C)(C)NC(C)(C)C3)ccc12 (centres undefined) | -15.1 | 0.0 | 3.3 | 1.0 | -2.4 | x | x
COc1ccc(-n2nc(C(=O)NCc3cc(OC)ccc3OC)c3c4ccccc4n(C)c3c2=O)cc1 | 3.5 | 7.9 | 7.4 | 77.0* | 2.8 | -2.0 | 101.5
Cc1ccc(C)c(S(=O)(=O)N2CCN(C(=O)c3cccnc3)CC2)c1 | -3.6 | 1.3 | -1.1 | 3.0 | -2.3 | x | x
CCC(/C=C1\Sc2ccc(OC)cc2N1CC)=C\c1sc2ccc(OC)cc2[n+]1CCCS(=O)(=O)[O-] | -15.9 | 5.1 | 0.1 | 91.0* | 1.1 | 84.9* | 107.6 | Aptamer quench=1.7
CCOC(=O)c1c(-c2ccc(F)cc2)csc1NC(=O)C1CC=CCC1C(=O)O (centres undefined) | 9.9 | 11.3 | -2.1 | 95.0* | -0.3 | 4.6 | 98.1
Cc1cc(C)n2nc(C(=O)OCC(=O)c3cc(C)n(C)c3C)nc2n1 | -1.5 | -0.8 | -0.1 | 41.0* | -2.4 | 26.1 | 99.7
Cc1ccc(N(Cc2cc3ccc(C)cc3[nH]c2=O)C(=O)c2ccco2)c(C)c1 | -6.2 | -1.2 | -4.5 | 3.0 | 0.9 | x | x
COc1ccc(S(=O)(=O)CCC(=O)Nc2cc(C)ccc2OC)cc1 | 1.2 | -2.5 | -2.6 | 0.0 | 0.0 | x | x | GRK2 confirm 2=-28.5;FAM quench SP=104.0
CC(C)C[C@@H](CN1CCC[C@H]1CN1C(=O)C(=O)NC[C@@H]1Cc1ccc(O)cc1)N1C[C@H](Cc2ccc(O)cc2)N(CC2CCCCCC2)C(=O)C1=O | x | 28.8 | 3.9 | x | x | x | x
c1ccc(C[C@H]2CN=C(Nc3ccccc3)N2CCC2CCCC2)cc1 | 1.7 | -1.9 | 4.1 | 68.0* | 4.6 | -3.6 | 99.1
CNc1cc(N2CCN(S(=O)(=O)N(C)C)CC2)ccc1[N+](=O)[O-] | -3.0 | 2.8 | 0.0 | 73.0* | 2.3 | 3.5 | 94.1
O=C(O)C(Cc1ccccc1[N+](=O)[O-])N1C(=O)c2ccccc2C1=O (centres undefined) | 2.6 | 0.6 | -4.8 | x | x | x | x
O=C(O)Cn1nnc(-c2cccs2)n1 | 4.3 | -4.0 | -2.1 | 89.0* | 1.0 | -1.9 | 100.2
Cc1cccc(C(=O)N[C@@H]2c3ccccc3C[C@@H]2O)n1 | 3.0 | 2.1 | 10.6 | 3.0 | -3.2 | x | x
S=C(Nc1ccccc1)N1CCC(Cc2ccccc2)CC1 | 3.7 | 5.8 | 14.0 | 2.0 | -1.5 | x | x

High-throughput results (PubChem BioAssay)
